Screening results as filed in PubChem.
Compounds with a hit are over-represented: about 1.3% of the library has one in this group of screens.
MEX-5 binding – C. elegans MEX-5 TCR-2 RNA binding activity | MEX-5/FITC-TCR2 RNA binding, fluorescence polarization; stronger effect = lower value | 300,000 compounds, 0.38% hits | AID 1832 | Q9XUB2 | activity score (negative = inhibition of binding), % at 10 µM;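 active = inhibition past about -25% in most replicates, and total fluorescence under double the plate's negative control median, limit read from the data; inconclusive = replicates evenly split on the limit, or fluorescence at least double controls; inactive = too little inhibition in most replicates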;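 also: 0% = DMSO and -100% = 5 µM competing unlabeled TCR2 RNA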
Target sequence (Q9XUB2 whole entry, looked up): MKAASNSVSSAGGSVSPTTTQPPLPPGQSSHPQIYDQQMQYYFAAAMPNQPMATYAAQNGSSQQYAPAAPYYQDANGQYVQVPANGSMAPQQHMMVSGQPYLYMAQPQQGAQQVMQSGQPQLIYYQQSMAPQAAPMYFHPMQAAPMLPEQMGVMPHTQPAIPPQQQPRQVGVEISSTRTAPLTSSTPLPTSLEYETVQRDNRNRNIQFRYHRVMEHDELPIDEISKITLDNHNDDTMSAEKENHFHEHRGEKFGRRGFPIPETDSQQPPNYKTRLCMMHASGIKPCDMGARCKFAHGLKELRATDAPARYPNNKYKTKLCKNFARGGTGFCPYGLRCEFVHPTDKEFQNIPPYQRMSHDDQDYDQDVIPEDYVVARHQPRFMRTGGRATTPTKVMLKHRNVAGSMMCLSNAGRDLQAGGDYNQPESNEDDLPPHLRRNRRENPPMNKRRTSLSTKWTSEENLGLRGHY
eLon inh – E. coli protease La inhibition | inhibition, % at 7.94 µM | purified E. coli Lon protease, fluorescence polarization | 360,000 compounds, 0.42% hits | P0A9M0; in the data active = inhibition above about 13%, passing the limit was not always enough;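 also: 0% = enzyme with probe and DMSO and 100% = no enzyme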
Bcl-xL primary – Bcl-xL (human) inhibition | inhibition, % at 10.9 µM | 320,000 compounds, 0.7% hits | GST-Bcl-xL / FITC-Bim BH3 peptide fluorescence polarization;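 active = inhibition above the mean of all tested compounds plus 3 SD, cutoff set per campaign, cut at about 30% in these data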;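 also: 0% = DMSO wells and 100% = unlabeled Bim-BH3 peptide competitor; inhibitors lower millipolarization by displacing the labeled peptide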
EBV gp42 inh – blocks Epstein-Barr virus glycoprotein 42 binding; Q1HVG2; Fluorescence polarization binding assay, mP read-out; inhibition, % (tested at 21.74 µM); 220,000 compounds, 0.42% hits; in the data active = inhibition above about 50%
GLD-1 RNA inh – GLD-1-TGE RNA interaction inhibition (C. elegans); Q17339; purified GLD-1 + fluorescein TGE RNA, fluorescence polarization; inhibition, % at 5.96 µM; 320,000 compounds, 0.44% hits; AID 2280;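 active = percent inhibition above a per-plate cutoff, the plate mean of test compounds plus 3 SD, cut at about 30% in these data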;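 also: 0% = DMSO wells with GLD-1 and probe and 100% = wells lacking GLD-1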
An asterisk follows results filed as active; ? = inconclusive; nt = not tested or not shown.

SMILES	MEX-5 binding	eLon inh	Bcl-xL primary	EBV gp42 inh	GLD-1 RNA inh
CCOc1ccc(CCNC(=O)c2cn(C)c3ccc(S(=O)(=O)N4CCOCC4)cc3c2=O)cc1OCC	-3.1	-5.0	4.5	nt	-1.6
CC/C(=N/Nc1cccc(C)c1)c1cnnc(SC)n1	-33.3*	-33.6	46.2*	-11.1	7.2
CC1(C(=O)NCc2cccs2)Cc2c(-c3ccc4c(c3)OCO4)ccnc2O1 (stereo unspecified)	nt	2.1	nt	nt	nt
O=C(/C=C/c1ccc(N2CCC(c3ccccc3)=N2)cc1)c1ccccc1	5.5	nt	34.1*	53.3*	-84.4
Cc1nnc(SCC2=C(C(=O)O)N3C(=O)C(NC(=O)C(C)n4nc(C(F)(F)F)cc4C)C3SC2)s1 (stereo unspecified)	-3.4	-3.7	11.1	-8.5	-2.0
CN(C)Cc1c(O)ccc2cc(-c3nc4ccccc4n3C)c(=O)oc12	-3.1	-19.1	51.7*	nt	21.7
Cc1nnc(Sc2cc(NCCCO)c([N+](=O)[O-])c3nonc23)s1	0.3	6.8	nt	-9.3	nt
C=CCN1C(=O)S/C(=C\c2ccc(N3CCOCC3)cc2C)C1=O	-29.1*	-51.1	-6.8	-40.5	-38.2
CC1=C(C#N)C(=O)NC(=O)/C1=C/c1ccc(-c2ccc(S(N)(=O)=O)cc2)o1	-33.2*	-26.3	18.0	-1.9	5.6
CCOc1ccc(N2CC(C(=O)Nc3nnc(CC)s3)CC2=O)cc1 (stereo unspecified)	-0.7	-7.6	-1.9	nt	-4.7
Cc1ccc(S(=O)(=O)N2C[C@H]3[C@H]4C(=O)N(Cc5ccccc5)C(=O)[C@H]4CC(=O)[C@H]3[C@@H]2c2ccccc2)cc1	nt	-10.5	nt	nt	nt
COC(=O)CCC(=O)OC1(C)C(=O)C=C2C=C(C3CC3)N(c3ccc(CO)cc3)C=C2C1=O (stereo unspecified)	-36.4*	nt	63.5*	nt	45.0*
O=C(c1cc(-c2ccccn2)nc2ccc(Cl)cc12)N1CCN(CCc2ccccc2)CC1	-3.8	2.3	11.0	-5.5	4.4
Cc1ccc(C(=O)NCCN(C)C)c(C)c1	1.0	-2.7	8.4	-2.1	5.3
COc1ccccc1-c1nc2s/c(=C\c3cccs3)c(=O)n2n1	-0.5	-4.9	4.1	-11.1	-1.7
Cn1c(=O)c2c(nc(SC3C(=O)CC(C)(C)CC3=O)n2C)n(C)c1=O	-0.5	-9.9	-2.3	nt	-9.2
CC1(OC(=O)c2cccs2)C(=O)C=C2C=C3CCCN3C=C2C1=O (stereo unspecified)	-27.5*	2.3	23.8	26.7	10.9
CN(CCc1ccccc1)C(=O)c1ccc(NC(=O)Cc2ccc(NC(=O)C3CCCN(S(=O)(=O)c4cccc([N+](=O)[O-])c4)C3)cc2)cc1 (stereo unspecified)	nt	1.6	nt	nt	nt
CCCCCN1CC(=O)N2Cc3[nH]c4ccccc4c3C[C@H]2C1=O	-1.4	3.2	-2.6	nt	5.5
COc1ccc(CCNC(=O)CN2C(=O)C(=O)N(C3CCCC3)C2=O)cc1OC	nt	1.1	-9.8	nt	2.7
Cc1cccnc1NC(=O)CSc1nnc(Cc2ccccc2)o1	3.1	9.1	2.9	-9.8	-1.1
Nc1nnnn1/N=C/c1ccccc1Cl	nt	-3.6	nt	nt	nt
O=C(NC1CCCCC1)c1cccc2c1C(=O)c1ccc(N3CCCC3)cc1S2(=O)=O	nt	-29.6	nt	nt	31.8*
CC(C)Cn1c(N)c(C(=O)COC(=O)CCc2nc3ccccc3s2)c(=O)n(C)c1=O	-1.1	5.0	3.0	5.7	-9.2
O=C(OCc1cc(=O)n2ccsc2n1)c1ccc(OC(F)F)cc1	nt	-5.3	nt	nt	nt
SMILES	MEX-5 binding	eLon inh	Bcl-xL primary	EBV gp42 inh	GLD-1 RNA inh
N=c1c(C(=O)NCc2ccco2)cc2c(=O)n3ccccc3nc2n1CCc1ccccc1	-4.7	-6.0	31.6*	12.5	11.8
CN1C(=O)c2cccc3c(Br)ccc(c23)C1=O	-4.4	-2.4	22.1	nt	14.1
COCCCNc1c2c3c(cccc3[nH]c1=O)C(=O)c1ccccc1-2	nt	-38.2	116.9*	-88.1	74.8*
CCOC(=O)CN(C(=O)CNC(=O)c1ccco1)C(C(=O)NC1CCCCC1)c1cccs1 (stereo unspecified)	0.3	-7.7	51.6*	-1.2	27.2
O=C(Nc1cccc(S(=O)(=O)NC2=NCCC2)c1)c1cc(-c2ccco2)nc2ccccc12	-2.1	-0.6	27.3	82.2*	7.3
COC(=O)CCC(=O)OC1(C)C(=O)C=C2C=C(C3CC3)N(Cc3ccco3)C=C2C1=O (stereo unspecified)	-12.6	12.0	36.8*	26.2	15.2
COc1cccc(NC(=O)C2(C)CCN2C(=O)CCc2ccc(Cl)cc2Cl)c1 (stereo unspecified)	nt	-4.2	nt	nt	nt
O=C(OCCN1C(=O)c2cccc3c(N4CCOCC4)ccc(c23)C1=O)c1ccc(Cl)cc1Cl	?	-50.0	39.4*	143.7*	73.0*
O=C(CN1CCN(C(=O)c2c(F)cccc2F)CC1)Nc1ccccc1C(F)(F)F	-0.4	0.5	0.3	nt	8.7
O=C(NC(NC(=S)Nc1ccc(Cl)cc1Cl)C(Cl)(Cl)Cl)c1cccc([N+](=O)[O-])c1 (stereo unspecified)	3.2	-4.9	-0.8	60.2*	8.5
O=C(CO/N=C/c1ccc(OC(F)F)cc1)N1CCc2ccccc21	1.2	-7.1	3.1	-24.0	4.0
O=C(O)CSc1c2c(nc3cc(C(=O)N4CCOCC4)ccc13)CCCC2	-8.9	5.0	37.1*	-8.9	18.2
Cc1cc(C)cc(OC(C)C(=O)Nc2ccccc2C(=O)NCc2cccnc2)c1 (stereo unspecified)	-0.4	5.0	-2.8	nt	6.0
C=CCOc1c(Br)cc(/C=N/n2c(CC)n[nH]c2=S)cc1Br	2.1	2.0	-13.1	-5.2	2.0
Cc1cccn2c(=O)c3cc(C(=O)NCc4ccco4)c(=N)n(CCOCCO)c3nc12	-7.6	-3.9	55.2*	74.7*	23.8
O=C(COC(=O)/C=C/c1cccc(Br)c1)Nc1ccc(Cl)cn1	nt	0.3	nt	nt	nt
O=[N+]([O-])c1ccc(-c2nc3ccc([N+](=O)[O-])cc3[nH]2)cc1	-1.7	-19.3	4.1	75.3*	-1.4
O=C1C=C(c2ccc(C(=O)O)cc2)C[C@@H](c2ccc(F)cc2)C1	nt	-5.3	nt	nt	6.7
CN(C)c1ccc(C(=S)N2CCNCC2)cc1	0.3	1.0	3.4	0.2	-2.3
NC(=O)c1ccc(Oc2cccc3cccnc23)c([N+](=O)[O-])c1	-3.8	0.5	32.8*	18.9	6.5
Cc1cnc(C(=O)NNC(=O)c2ccc(Br)cc2)cn1	-41.3*	3.8	-0.9	nt	5.5
CCc1ccccc1NC(=O)C1CCCN(c2ncnc3onc(-c4ccc(F)cc4)c23)C1 (stereo unspecified)	0.5	-0.9	3.5	nt	10.1
COC(OC)c1ccnc(-c2ccc(OC(=O)c3cccs3)cc2)n1	2.8	3.6	1.2	58.9*	-0.1
Cc1ccc(C)n1Cc1ccc(C(=O)O)cc1	nt	-3.2	41.0*	6.7	22.2
O=C(OCc1ccccc1)c1c(-c2ccccc2)oc2c1C(OCCO)CCC2 (stereo unspecified)	nt	8.3	nt	nt	nt
CCOC(=O)CN(C(=O)CNC(=O)c1ccco1)C(C(=O)NC1CCCC1)c1ccccc1OCC (stereo unspecified)	1.0	-5.5	2.3	-17.3	13.8
CCN1C(=O)/C(=C2\SC(=S)N(NC(=O)c3ccccc3O)C2=O)c2ccccc21	-39.6*	4.3	22.6	12.8	3.2
COc1cc(/C=C2\SC(=O)N(c3ccc(Cl)cc3)C2=O)cc([N+](=O)[O-])c1O	nt	-1.2	nt	100.1*	nt
O=C(Cc1cccc(F)c1)N1CCOCC1	nt	-1.7	nt	nt	nt
